Experimental data reported in PubChem BioAssay AID624125 (The Scripps Research Institute Molecular Screening Center, 2012).
Hit rate of the full screen: of about 360,000 compounds, about 2,600 (0.72%) were called active.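 How the source made its calls: active means inhibition above its plate's cutoff, the mean inhibition of sample wells plus 3 SD (cut at about 27% in these data); inactive means the rest.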 The entries come from a sample that favours actives as a whole.

Target: Muscarinic acetylcholine receptor M4 (Homo sapiens) (UniProt P08173)
Assay: human M4 muscarinic receptor antagonists, primary screen, CHO cells, Fluo-8 calcium fluorescence (AID 624125);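 further: 0% = acetylcholine EC80 with DMSO and 100% = DMSO without agonist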
Conditions: CHO-hM4 cells, ACh EC80, Fluo-8 calcium fluorescence; at 3 µM; stronger effect = higher value

Chain of Muscarinic acetylcholine receptor M4 (Homo sapiens) (P08173 whole entry, looked up): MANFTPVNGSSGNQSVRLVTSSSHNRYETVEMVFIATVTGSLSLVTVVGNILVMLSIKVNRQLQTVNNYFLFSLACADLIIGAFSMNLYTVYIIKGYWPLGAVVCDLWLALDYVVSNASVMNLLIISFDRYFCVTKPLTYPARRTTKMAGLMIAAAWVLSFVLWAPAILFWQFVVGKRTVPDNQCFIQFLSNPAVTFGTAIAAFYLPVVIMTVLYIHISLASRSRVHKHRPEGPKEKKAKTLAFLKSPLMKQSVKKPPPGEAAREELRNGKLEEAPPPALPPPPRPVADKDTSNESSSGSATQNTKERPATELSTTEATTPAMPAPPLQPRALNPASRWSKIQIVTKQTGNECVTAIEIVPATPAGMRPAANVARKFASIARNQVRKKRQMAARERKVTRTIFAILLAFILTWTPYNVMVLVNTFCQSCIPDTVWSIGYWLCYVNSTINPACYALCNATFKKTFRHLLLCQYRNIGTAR

Structure (SMILES) | inhibition
Cc1cc(O)ccc1NC1=CC(=O)CC(C)(C)C1 | 2.61% (inactive)
COc1ccc(S(=O)(=O)/N=C2\C=C(NS(=O)(=O)c3ccccc3)C(=O)c3ccccc32)cc1 | 27.9% (active)
CCCCC[C@@H]1C=C(C(=O)OCC)[C@H](c2ccccc2)N1S(=O)(=O)c1ccc(C)cc1 | -11.2% (inactive)
COc1ccc(S(=O)(=O)N(C)C[C@H]2Oc3ccc(NS(=O)(=O)c4cccs4)cc3CC(=O)N([C@H](C)CO)C[C@H]2C)cc1 | 5.37% (inactive)
Nc1c(C(=O)c2cccs2)sc2nsc(SCCN3CCCCC3)c12 | 42% (active)
CCOC(=O)CSc1nnc(NC(=O)C2CC(=O)N(c3ccc(F)cc3)C2)s1 (stereo unspecified) | 5.76% (inactive)
C=CCn1cc(Cl)cc(C(=O)Nc2ccccc2)c1=O | 1.16% (inactive)
Cc1ccc(N(Cc2ccc(C(=O)Nc3ccccc3C(=O)NCc3ccco3)cc2)S(C)(=O)=O)cc1C | 39.7% (active)
Cc1c(CN2CCCC(C(=O)c3cccc(Cl)c3)C2)c(=O)n(-c2ccccc2)n1C (stereo unspecified) | 7.63% (inactive)
Cn1cnnc1Sc1ccc(CN2CCN(C3CCCC3)C(CCO)C2)o1 (stereo unspecified) | 42.6% (active)
OC[C@@H]1CN(Cc2ccc(-c3ccccc3)cc2)C[C@H](n2cnc3c(NC4CCCC4)ncnc32)O1 | 19.1% (inactive)
CCS(=O)(=O)c1ccc2c(c1)N(S(=O)(=O)c1ccccc1)CC(C(=O)O)O2 (stereo unspecified) | 0.74% (inactive)
O=C(/C=C/[C@H]1O[C@@H](n2ccc(=O)[nH]c2=O)[C@H](O)[C@@H]1O)NCc1ccccn1 | -0.74% (inactive)
Cc1ccc(NC(=O)COC(=O)C2C3CC4OC(=O)C2C4C3)cc1Cl (stereo unspecified) | 15.9% (inactive)
O=C1CC[C@@H](C(=O)N2CSC[C@@H]2C(=O)Nc2ccc(C(F)(F)F)cc2)N1 | -9.06% (inactive)
O=C(NCc1ccc2c(c1)OCO2)C1CCCN(S(=O)(=O)c2cccs2)C1 (stereo unspecified) | -10.7% (inactive)
c1ccc(C(=NNc2nc3ccccc3s2)c2ccccn2)cc1 | 56.1% (active)
CCOC(=O)[C@]12CCCC=C1N(CCC1=CCCCC1)C(=O)[C@H](CC(=O)NCCCOC)C2 | -3.81% (inactive)
CC(=O)Nc1ccccc1OC(C)C(=O)N1CCC(C)CC1 (stereo unspecified) | -7.56% (inactive)
C=C(C)c1cccc(C(C)(C)NC(=O)NC2CCCC2)c1 | 4.8% (inactive)
Cc1ccc(C(=O)OCC(=O)NC(=O)Cc2ccccc2)c(O)c1 | 3.16% (inactive)
COc1cc(C(=O)NCc2nnc(SCC(=O)Nc3nc4ccc(C)cc4s3)o2)cc(OC)c1OC | 1.54% (inactive)
Cc1c(C(=O)NC2CCCCC2)oc2ccccc12 | -11.4% (inactive)
COC(=O)c1ccc(CNC(=O)c2ccc(S(=O)(=O)N3CCCCCC3)cc2)cc1 | 5.81% (inactive)
OC(C#CCN1CCOCC1)(c1ccccc1)C1CCCCC1 (stereo unspecified) | 10.4% (inactive)
CCOC(=O)C1CCN(C(=O)Cn2nc(C)c3c(C)n(-c4ccccc4)nc3c2=O)CC1 | 9.38% (inactive)
